Results as given in PubChem BioAssay AID624297 (National Center for Advancing Translational Sciences (NCATS), 2012).
Hit rate of the full screen: of about 340,000 compounds, about 6,200 (1.8%) were called active. Inconclusive results (about 10%) are left out. The entries come from a sample that favours actives as a whole. Unmarked numbers belong to inactive results. The call rests on the fitted dose curve; in most records, active means well fitted activation curve with a large enough effect; inconclusive means small, poorly fitted or top-dose-only effect; inactive means no such curve, though single readings can be large or run the other way.
Potency means the concentration at half of the fitted maximal effect.

Assay: A quantitative high throughput screen for small molecules that induce DNA re-replication in SW480 colon adenocarcinoma cells. Further: nearly all actives have a fitted effect of over 55% in size. On re-replication activation: % of control where 0% means no effect.
Details: Hoechst DNA content imaging, 48 h; series mostly up to 46.1 µM; re-replication activation: at the top concentration
Method in brief: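 Readout is total intensity of Hoechst-stained nuclei, excited at 405 nm and collected at 500-530 nm. Compound treatment lasted 48 hr at 37 C in 5% CO2 before staining.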
In the case of `COC1C(CO)OC(n2cnc3c(=S)nc(N)[nH]c32)C1O` (centres undefined), the “re-replication activation” value is reported as -3.09%. In the case of `CC(OC(=O)c1c(F)cccc1F)C(=O)NCCC1=CCCCC1` (centres undefined), the “re-replication activation” value is reported as 5.62%. In the case of `CCOc1ccc(-n2c(O)c(/C=N/c3ccnn3Cc3ccncc3)c3ccccc3c2=O)cc1`, the Potency is reported as 20.6 µM (active). In the case of `COc1ccc(OC)c(NC(=O)COC(=O)Cc2ccsc2)c1`, the “re-replication activation” value is reported as -7.6%. In the case of `COC(=O)C1=C(C)N(C)C(=O)NC1c1ccc([N+](=O)[O-])o1` (centres undefined), the Potency is reported as 23.1 µM (active). With `O=C1CC(C(=O)O)NC(=S)N1` (centres undefined) the “re-replication activation” value was -8.61%. For `O=C1C=CN2CCCC2CC1` (centres undefined), the “re-replication activation” value was -4.38%. With `Cc1cccc(CC2(O)C(=O)Nc3ccccc32)n1` (centres undefined) the “re-replication activation” value was -0.661%. In the case of `CC(=O)c1cccc(-c2ccc(CN3C(CC(C)C)C(=O)N(Cc4cn(CC5CCCCC5)nn4)CCS3(=O)=O)cc2)c1` (centres undefined), the “re-replication activation” value is reported as -0.514%. With `Cn1ncc(Br)c1C(=O)NCc1cccs1` the “re-replication activation” value was -6.4%. For `COC(=O)c1ccccc1NC(=O)Cc1ccccc1OC`, the “re-replication activation” value was 4.59%. In the case of `CNC[C@@H]1Oc2c(NS(C)(=O)=O)cccc2C(=O)N([C@@H](C)CO)C[C@H]1C`, the “re-replication activation” value is reported as -6.99%. In the case of `COc1cc(OC)cc(C(=O)NCC(=O)N2CCCCCCC2)c1`, the “re-replication activation” value is reported as -20.2%. In the case of `CC1CCCN(C(=O)CN2C(=O)c3ccccc3S2(=O)=O)C1` (centres undefined), the “re-replication activation” value is reported as -1.92%. For `Cc1cc(=O)oc2cc(OCCC[n+]3ccccc3)ccc12`, the “re-replication activation” value was -9.83%. In the case of `Cc1cc(C)nc(N/N=C/c2ccc([N+](=O)[O-])o2)n1`, the “re-replication activation” value is reported as 6.52%. With `COc1cc(OC)cc(C(=O)N[C@H](C(=O)Nc2nc3ccccc3[nH]2)C(C)C)c1` the Potency was 0.164 µM (active). With `COc1ccc(C(=O)OCc2cc(=O)n3ccsc3n2)cc1F` the “re-replication activation” value was -5.06%. For `CCCCN1CC(COCc2ccccc2)OCCS1(=O)=O` (centres undefined), the “re-replication activation” value was 1.34%. In the case of `O=c1ccn([C@@H]2O[C@H](CNS(=O)(=O)c3cc4ccccc4s3)[C@@H](O)[C@H]2O)c(=O)[nH]1`, the “re-replication activation” value is reported as -34%. In the case of `COc1ccc(Nc2oc(-c3ccccc3Cl)nc2C#N)cc1`, the Potency is reported as 10.3 µM (active). In the case of `COc1ccc(Nc2nnc(C)c3ccccc23)cc1`, the “re-replication activation” value is reported as -1.06%. With `COc1ccc(C(=O)Nc2cc(S(=O)(=O)N3CCCC3)ccc2Cl)cc1` the “re-replication activation” value was -0.541%. For `Cc1cc(C)nc(N/N=C/c2c(CO)cnc(C)c2O)n1`, the Potency was 11.6 µM (active). With `CCc1nc(C)cn1S(=O)(=O)c1cc([N+](=O)[O-])ccc1Cl` the Potency was 4.11 µM (active). With `CC1(C(=O)N/N=C/c2cc3c(cc2Br)OCO3)CC1(Br)Br` (centres undefined) the “re-replication activation” value was 14.3%. For `CCOc1ccc2nc(NCCNC(=O)C(C)(C)C)c(C)cc2c1`, the “re-replication activation” value was 0.258%. In the case of `COC(=O)COc1cccc2c(=O)n(CC(=O)NCCc3ccc(OC)c(OC)c3)ccc12`, the “re-replication activation” value is reported as 0.74%. For `COCC(=O)N(C)[C@H]1C[C@H]2c3cc(Oc4ccccc4C)ccc3CCN2C(=O)[C@H]1[C@H](C)O`, the “re-replication activation” value was -7.86%. With `COc1ccc2sc(-c3ccc(S(C)(=O)=O)cc3)c(-c3ccc(C(N)=O)cc3)c2c1` the “re-replication activation” value was 15.8%. With `CC(=O)/C(=N\Nc1ccc(Cl)cc1Cl)Sc1cccc2cccnc12` the Potency was 6.51 µM (active). For `Cc1ccc(S(=O)(=O)c2c(COC(=O)c3cccc(Cl)c3)c(-c3ccccc3)nn2C)cc1`, the “re-replication activation” value was -8.27%. With `Cc1ccc(CC(=O)Nc2ccc(S(=O)(=O)N3CCOCC3)cc2)cc1C` the “re-replication activation” value was -13.4%. For `COc1ccc(CC(=O)Nc2ccc(C(=O)NC(C)(C)C)cc2)cc1`, the “re-replication activation” value was -4.54%. With `Cn1nc(-c2ccccc2)c(CO)c1Sc1ccccc1` the “re-replication activation” value was -5.91%. In the case of `CC(=NNC(=O)c1ccncc1)c1ccc(Cl)c(Cl)c1`, the “re-replication activation” value is reported as 23.1%. In the case of `N#Cc1cc([N+](=O)[O-])ccc1NC(=O)COC(=O)c1cnccn1`, the “re-replication activation” value is reported as -0.55%. In the case of `O=C(CC1Nc2ccccc2NC1=O)Nc1ccccc1` (centres undefined), the Potency is reported as 12.6 µM (active). For `Nc1ncnc2c1cnn2C1CC(O)C(CO)O1` (centres undefined), the “re-replication activation” value was 0.418%. For `Cc1c(C(=O)N2CCCc3ccccc32)oc2ccccc12`, the “re-replication activation” value was -0.943%. For `Cc1cc(C)c(C=NNc2nc3c([nH]2)c(=O)n(C)c(=O)n3C)c(C)c1`, the “re-replication activation” value was 19.5%. With `COC(=O)c1ccc(N2CCOCC2)c(NC(=O)c2ccc3c(c2)OCCO3)c1` the “re-replication activation” value was 2.41%. With `CCCN=C1N(C)C[C@@H]2[C@@H]3C(=O)N(Cc4ccccc4)C(=O)[C@@H]3[C@](C)(C(=O)OC)N12` the “re-replication activation” value was 0.326%. For `COc1cc(C(=O)CCc2ccc3c(c2)OCO3)cc(OC)c1OC`, the “re-replication activation” value was -0.473%. In the case of `FC(F)(F)c1cnc(Oc2ccccc2-c2nnc(-c3ccc(Cl)cc3)o2)c(Cl)c1`, the “re-replication activation” value is reported as -3.88%. In the case of `Cc1cccc(C)c1NC(=O)C(Cl)C(=O)c1ccccc1` (centres undefined), the Potency is reported as 16.4 µM (active). With `CN(Cc1ccc(CNC[C@H]2O[C@@H](n3cnc4c(N)ncnc43)[C@H](O)[C@@H]2O)o1)S(C)(=O)=O` the “re-replication activation” value was -0.482%. In the case of `Cc1noc(C)c1NC(=O)Nc1ccc2c(c1)C(=O)N([C@H](C)CO)C[C@H](C)[C@@H](CN(C)S(=O)(=O)c1cn(C)cn1)O2`, the “re-replication activation” value is reported as -13.9%. With `CCc1ccc(OCC(=O)NCC(c2ccc(Cl)cc2)N2CCCCC2)cc1` (centres undefined) the Potency was 9.2 µM (active). For `CC(C)(C)OC(=O)C[C@H]1C/C=C\C[C@@H](CC(=O)N[C@H](CO)Cc2ccccc2)C(=O)NC[C@@H](c2ccccc2)OC1=O`, the “re-replication activation” value was -9.13%. With `OC(COc1ccccc1)CN1CCN(c2cccc(Cl)c2)CC1` (centres undefined) the “re-replication activation” value was 6.18%. For `Cc1ccc(C(=O)N/N=C/c2cccc3ccccc23)cn1`, the “re-replication activation” value was 6.35%. For `C=CCC[C@@H](Cc1ccc(F)cc1)C(=O)OC[C@@H](C)NC(=O)[C@H](CC=C)CC(=O)N(CCO)Cc1ccccc1`, the “re-replication activation” value was -0.963%. With `CN(C)c1ccc(C2N(C)C(=O)c3ccccc3N2C)cc1` (centres undefined) the “re-replication activation” value was -1.45%. With `Cc1csc(NC(=O)c2ccc(C)s2)n1` the “re-replication activation” value was 15.7%. In the case of `Cc1c(CN2CCC(CO)(CCOc3ccccc3)CC2)[nH]c2ccc(Cl)cc12`, the Potency is reported as 14.6 µM (active). In the case of `CC(C)CN1CC(C)C(=O)N(c2ccccc2)C1=S` (centres undefined), the “re-replication activation” value is reported as 0.56%. With `CC(C)(C)c1ccc(C(=O)NCC(=O)OCN2C(=O)c3ccccc3C2=O)cc1` the “re-replication activation” value was 0.942%. In the case of `O=C(Cc1ccc(NC(=O)C2CCCN(C(=O)CCc3ccccc3)C2)cc1)Nc1ccc(C(=O)N2CCOCC2)cc1` (centres undefined), the re-replication activation is reported as -31.4% [at 9.22 µM].
